Source: ChEMBL document CHEMBL1157539, “Thousands of chemical starting points for antimalarial lead identification” (Nature, 2010)

Columns and labels:
Type in all cases: functional
Plasmodium falciparum [1] = test: GSK_TCMDC: Inhibition of Plasmodium falciparum 3D7 in whole red blood cells, using parasite LDH activity as an index of growth. Test compounds present at 2uM
Plasmodium falciparum [2] = test: GSK_TCMDC: Inhibition of Plasmodium falciparum Dd2 in whole red blood cells, using parasite LDH activity as an index of growth. Test compounds present at 2uM
HepG2 = test: GSK_TCMDC: Percent inhibition of human HepG2 cell line. Test compounds present at 10uM.

Row | Compound | Inhibition (Plasmodium falciparum [1]) [%] | Inhibition (Plasmodium falciparum [2]) [%] | Inhibition (HepG2) [%]
1 | CCC(C)c1ccc(NC(=O)Nc2ccc(Cn3ncc(N4CCCNCC4)c(Cl)c3=O)cc2)cc1.O=C(O)C(F)(F)F (configuration not stated) | 83 | 31 | 0
2 | COc1ccc(NC(=O)NC2CCN(CCCOc3cc(C)nc4ccccc34)CC2)cc1OC | 97 | 9 | 3
3 | Cn1nccc1C(=O)NCCNCc1ccc(-c2ccc(-c3nc4ccccc4[nH]3)s2)cc1.O=C(O)C(F)(F)F | 100 | 97 | 23
4 | Cl.O=C(NCCCCN1CCC(O)(c2ccc3c(c2)OCO3)CC1)c1ccc(NC(=O)c2ccc(Cl)cc2)cc1 | 86 | 6 | 15
5 | CCn1cc(-c2cc(C(=O)Nc3ccc(OC)cc3C)c3ccccc3n2)c(C)n1 | 97 | 100 | 0
6 | CN(C)CCCNCc1cn(S(=O)(=O)c2ccccc2Cl)c2ccccc12.Cl | 92 | 71 | 20
7 | CN1CCC(Oc2ccc(NC(=O)c3ccc4c(=O)n(Cc5ccccc5)cnc4c3)cc2Cl)CC1 | 95 | 20 | 23
8 | CCCC(=O)Nc1ccc(Cl)c(NC(=O)COc2cc(C)ccc2C(C)C)c1 | 87 | 67 | 2
9 | CCCc1cc(C(=O)N[C@@H](Cc2ccccc2)[C@H](O)CNC(C)C)c(F)c(N2CCCC2=O)c1 | 90 | 22 | 0
